Records with an inconclusive call do not appear. Activity calls are given as the source filed them. Unless noted, calls follow the shape of the dose curve; as a rule, active = well fitted curve in the direction sought with a large enough effect in the repeat runs; inconclusive = weak or mixed curves; inactive = no such curve, though single readings can be large; an effect the other way counts as inactive or inconclusive.
Columns and labels:
[1] = qHTS assay to identify small molecule agonists of the NFkB signaling pathway (AID 1159509; active = well fitted curve in the direction sought with a large enough effect in the signal ratio in the repeat runs, not every such curve was filed as active; the % refers to the signal ratio; also: series mostly up to about 61 µM)
How it was run: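 Agonist activity was read as beta-lactamase-driven FRET change (460 and 530 nm emission, 405 nm excitation) following 1.5 hr substrate loading at room temperature. Beforehand, ME-180 NFkB-bla reporter cells were treated with compounds for 5 hr at 37 C.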

[2] = qHTS assay to identify small molecule agonists of the NFkB signaling pathway - cell viability counter screen (AID 1159515; calls by dose curve; also: nearly all actives have a fitted effect of over 55% in size; also: potency is read from the fitted curve at half-maximal effect)
How it was run: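 Cells are seeded (2,000 NFkB-bla ME-180 per well), rested overnight, and dosed with DMSO-dissolved compounds for 5 hr at 37 C. Viability is then read by CellTiter-Glo luminescence after 30 min at room temperature.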

[3] = qHTS assay to identify small molecule agonists of the endoplasmic reticulum stress response signaling pathway (AID 1159516; active = well fitted activation curve with a large enough effect in the signal ratio in the repeat runs, not every such curve was filed as active; the % refers to the signal ratio)
How it was run: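 Cells are seeded at 1,500 per well and incubated overnight. Compounds in DMSO are added for 5 hr at 37 C, then beta-lactamase FRET substrate for 2 hr at room temperature, and fluorescence at 460 and 530 nm is measured.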

[4] = qHTS assay to identify small molecule antagonists of the retinoid-related orphan receptor gamma (ROR-gamma) signaling pathway - cell viability counter screen (AID 1159520); also: nearly all actives have a fitted effect of over 50% in size; also: potency is read from the fitted curve at half-maximal effect
How it was run: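 Tet-on ROR gamma CHO cells were given compounds for 2 hr, then doxycycline hyclate at 1 uM final, and incubated 16 hr at 37 C. Viability was measured as ATP content by CellTiter-Glo luminescence.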

[5] = biological target: Nuclear receptor ROR-gamma (Homo sapiens) (UniProt P51449); experiment: qHTS assay to identify small molecule antagonists of the retinoid-related orphan receptor gamma (ROR-gamma) signaling pathway (AID 1159521; also: nearly all actives have a fitted effect of over 50% in size; also: potency is read from the fitted curve at half-maximal effect)
How it was run: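 CHO Tet-on RORγ, RORE-luc reporter. Cpd 2 h pre-incubation, then dox hyclate 1 uM final, 16 h, 37 C/5% CO2. ONE-Glo luminescence; decrease = antagonist.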

[6] = qHTS assay to identify small molecule antagonists of the vitamin D receptor (VDR) signaling pathway - cell viability counter screen (AID 743225); also: nearly all actives have a fitted effect of over 50% in size
How it was run: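 Read-out: CellTiter-Glo luminescence measured 30 min after reagent addition at room temperature. Cells were VDR-bla HEK 293T exposed 16 h at 37C, 5% CO2, to compound with 3 nM final calcitriol agonist.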

[7] = qHTS assay to identify small molecule agonists of the AP-1 signaling pathway - cell viability counter screen (AID 1159525; calls by dose curve; also: nearly all actives have a fitted effect of over 55% in size)
How it was run: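 Same-well cytotoxicity counter screen of the Tox21 10K library in ME-180 cells. The readout is ATP-dependent luminescence after 5 h compound treatment. Data are normalised to DMSO and tetra n-octyl ammonium bromide controls.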

[8] = qHTS assay to identify small molecule agonists of the AP-1 signaling pathway (AID 1159526; calls by dose curve)
[9] = biological target: Retinoic acid receptor RXR-alpha (Homo sapiens) (UniProt P19793); experiment: qHTS assay to identify small molecule agonists of the RXR signaling pathway (AID 1159527; calls by dose curve; also: nearly all actives have a fitted effect of over 35% in size)
How it was run: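 Read-out: beta-lactamase FRET ratio (405 nm excitation, 460 and 530 nm emission) after 2 hr substrate loading at room temperature. Cells were RXR-alpha-UAS-bla HEK 293T treated with compounds for 16 hr in 2% charcoal-stripped FBS medium.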

[10] = qHTS assay to identify small molecule agonists of the RXR signaling pathway - cell viability counter screen (AID 1159529); also: nearly all actives have a fitted effect of over 50% in size; also: potency is read from the fitted curve at half-maximal effect
How it was run: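 HEK 293T RXRa-bla cells, 2% CS-FBS; 5 h settle; cpd 16 h 37 C, 5% CO2; CellTiter-Glo 30 min RT, luminescence. Tetraoctyl ammonium bromide as positive control.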

[11] = qHTS assay to identify small molecule antagonists of the retinoid acid receptor (RAR) signaling pathway - cell viability counter screen (AID 1159551); also: nearly all actives have a fitted effect of over 35% in size
How it was run: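 Cells (C3RL4) are plated, incubated overnight, dosed with compound in DMSO, then given retinol at 1 uM final. After 6 h at 37 C, CellTiter-Glo is added and luminescence read following 30 min at room temperature.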

[12] = qHTS assay to identify small molecule antagonists of the retinoic acid receptor (RAR) signaling pathway (AID 1159552; also: nearly all actives have a fitted effect of over 50% in size)
How it was run: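 Cells of the C3RL4 line were seeded, incubated overnight, then dosed with compounds in DMSO followed immediately by retinol (1 uM final). Six hours later luciferase detection reagent went in; signal was measured after 30 min at RT.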

[13] = qHTS assay to identify small molecule agonists of the retinoic acid receptor (RAR) signaling pathway (AID 1159553); also: potency is read from the fitted curve at half-maximal effect
How it was run: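 Seed C3RL4 reporter cells at 1,000 per well and incubate overnight at 37 C. Add compounds in DMSO, incubate 6 hr. Add luciferase reagent, wait 30 min at room temperature, read luminescence.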

Measured: Potency

Chain of Retinoic acid receptor RXR-alpha (Homo sapiens) (P19793 whole entry, looked up): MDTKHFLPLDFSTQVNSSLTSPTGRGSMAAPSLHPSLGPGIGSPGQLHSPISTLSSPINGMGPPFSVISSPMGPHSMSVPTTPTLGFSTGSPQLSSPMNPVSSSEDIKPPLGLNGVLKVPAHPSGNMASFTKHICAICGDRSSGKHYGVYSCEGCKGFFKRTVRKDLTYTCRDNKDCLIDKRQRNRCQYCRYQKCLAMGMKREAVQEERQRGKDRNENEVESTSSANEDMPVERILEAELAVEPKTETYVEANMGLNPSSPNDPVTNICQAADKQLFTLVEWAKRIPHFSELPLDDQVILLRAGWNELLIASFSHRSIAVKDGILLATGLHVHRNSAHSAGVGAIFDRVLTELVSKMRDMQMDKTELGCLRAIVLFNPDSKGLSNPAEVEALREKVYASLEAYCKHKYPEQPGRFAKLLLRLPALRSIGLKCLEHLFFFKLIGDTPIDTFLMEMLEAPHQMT

CO[C@@H]1[C@@H](OC)[C@H](C)[C@@](O)(CC(=O)O)O[C@H]1[C@H](C)[C@H]1O[C@@]2(CC[C@@](C)([C@H]3CC[C@@](C)([C@@H]4O[C@@H]([C@H]5O[C@](C)(O)[C@H](C)C[C@@H]5C)C[C@@H]4OC4C[C@H](OC)[C@@H](OC)[C@H](C)O4)O3)O2)C[C@H](O)[C@H]1C (stereo partly drawn)
inactive: [1] | [2] | [3]
active: [4] 9.44 µM | [5] 0.237 µM

O=S(=O)(Cl)c1c(Cl)cccc1Cl
inactive: [6] | [1] | [2] | [3] | [4] | [5] | [7] | [8] | [9] | [10] | [11] | [12] | [13]

O=C(O)CCC(=O)OC[C@@H](NC(=O)C(Cl)Cl)[C@H](O)c1ccc([N+](=O)[O-])cc1
inactive: [1] | [2] | [3] | [4] | [5] | [7] | [8] | [9] | [10] | [11] | [12] | [13]

O=C1OC(=O)c2c(Br)c(Br)c(Br)c(Br)c21
inactive: [6] | [1] | [2] | [3] | [4] | [5] | [7] | [8] | [9] | [10] | [11] | [12] | [13]

c1ccc(CNc2ncnc3c2ncn3C2CCCCO2)cc1 (stereo not drawn)
inactive: [1] | [2] | [3] | [4] | [5] | [7] | [8] | [9] | [11] | [12]
active: [13] 4.33 µM

CC(=O)Oc1cccc(O)c1
inactive: [6] | [1] | [2] | [3] | [4] | [5] | [7] | [8] | [9] | [10] | [11]

Nc1ccc(F)cc1
inactive: [6] | [1] | [2] | [3] | [4] | [5] | [7] | [8] | [9] | [10] | [11] | [12] | [13]

CCSC(=O)N(CC)CC
inactive: [6] | [1] | [2] | [3] | [4] | [5] | [7] | [8] | [9] | [10] | [11]

O=C(C(=O)c1ccco1)c1ccco1
inactive: [1] | [2] | [3] | [4] | [5] | [7] | [8] | [9] | [11]

CC(C)N=C=NC(C)C
inactive: [6] | [1] | [2] | [3] | [4] | [5] | [7] | [8] | [9] | [10] | [11] | [12] | [13]

CCN(CC)CCOC(=O)C(c1ccccc1)c1ccccc1
inactive: [6] | [1] | [2] | [3] | [4] | [5] | [7] | [8] | [9] | [10] | [11] | [12] | [13]

C=CC(=O)O
inactive: [1] | [2] | [3] | [4] | [5] | [7] | [8] | [9] | [10] | [11] | [12] | [13]

CCOC(=O)Oc1ccc(CCNC(=O)[C@H](CCSC)NC(C)=O)cc1OC(=O)OCC
inactive: [6] | [1] | [2] | [3] | [4] | [5] | [7] | [8] | [9] | [10] | [11]

C/C(C=O)=C\c1ccccc1
inactive: [6] | [1] | [2] | [3] | [4] | [5] | [7] | [8] | [9] | [10] | [11] | [13]

CC[C@@H](CO)NCCN[C@@H](CC)CO
inactive: [6] | [1] | [2] | [3] | [4] | [5] | [7] | [8] | [9] | [10] | [11] | [12] | [13]

CC(=O)C(=O)CC(C)C
inactive: [6] | [1] | [2] | [3] | [4] | [5] | [7] | [8] | [9] | [10] | [11]

COC(OC)OC
inactive: [1] | [2] | [3] | [4] | [5] | [7] | [8] | [9] | [10] | [11] | [12] | [13]

Cc1ccc(Cl)cc1N
inactive: [6] | [1] | [2] | [3] | [4] | [5] | [7] | [8] | [9] | [10] | [11] | [12] | [13]

CNCc1ccc(NC(=O)c2c[nH]c3c2C(=O)CCC3)cc1
inactive: [6] | [1] | [2] | [3] | [4] | [5] | [7] | [8] | [9] | [11] | [12]

CCOc1ncc(F)c(=O)[nH]1
inactive: [1] | [2] | [3] | [4] | [7] | [8] | [9] | [10] | [11] | [12] | [13]

CCCCCCCCCCCCCOS(=O)(=O)O
active: [2] 54.9 µM | [10] 24.5 µM
inactive: [1] | [3] | [4] | [5] | [9] | [11]
